Assay [1] is described as follows: qHTS assay to identify small molecule agonists of the estrogen receptor alpha (ER-alpha) signaling pathway in the presence of an antagonist - cell viability counter screen (AID 1259386). Also: nearly all actives have a fitted effect of over 30% in size. Also: potency is read from the fitted curve at half-maximal effect. The procedure, abridged: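 Compounds tested at 15 concentrations for 22 h at 37C alongside 10.0nM (final) ICI-182,780 antagonist, in VM7Luc4E2 cells grown in phenol red-free, charcoal-stripped medium. Viability read by CellTiter-Fluor fluorescence after 1 h reagent incubation.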

Assay [2] concerns the target Progesterone receptor (Homo sapiens) (UniProt P06401). Kind of assay: qHTS assay to identify small molecule agonists of the progesterone receptor (PR) signaling pathway (AID 1346784; calls by dose curve; also: nearly all actives have a fitted effect of over 30% in size). The method, boiled down: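 Seed PR-UAS-bla HEK 293T cells (2% charcoal-stripped FBS), incubate 6 hr at 37C; add compounds in DMSO, 16 hr at 37C; add LiveBLAzer B/G substrate, 2 hr RT; read fluorescence intensity.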

Assay [3] shares this target. As to the kind of experiment: qHTS assay to identify small molecule antagonists of the progesterone receptor (PR) signaling pathway (AID 1346795; active = well fitted inhibition curve with a large enough effect in the signal ratio in the repeat runs, not every such curve was filed as active; the % refers to the signal ratio; also: potency is read from the fitted curve at half-maximal effect). The method, boiled down:
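Screening used a GripTite HEK293T line with PR-responsive UAS-beta-lactamase. Cells were challenged with compound in the presence of 1 nM R5020 final for 16 hr at 37C; B/G FRET substrate, 2 hr room temperature, fluorescence.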

Assay [4] can be described thus: qHTS assay to identify small molecule antagonists of the progesterone receptor (PR) signaling pathway - cell viability counter screen (AID 1346798). Also: nearly all actives have a fitted effect of over 50% in size. Also: potency is read from the fitted curve at half-maximal effect. The procedure, abridged:
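Measures cytotoxicity in parallel with the PR antagonist reporter read: HEK293T PR-UAS-bla cells get compound and R5020 for 16 hr, and remaining viable cells are quantified by CellTiter-Glo luminescence.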
For orientation: In qHTS, concentration-response curves come from the screen itself.

Assay [5] in a line: qHTS assay to identify small molecule agonists of the progesterone receptor (PR) signaling pathway - cell viability counter screen (AID 1346799; calls by dose curve; also: nearly all actives have a fitted effect of over 45% in size). The method, boiled down: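 Using the same plates as the PR reporter screen, HEK293T PR-UAS-bla cells received compounds for 16 hr at 37C and were then lysed with CellTiter-Glo; luminescence was read 30 min later at room temperature.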

Assay [6] can be described thus: qHTS assay to identify small molecule antagonists of the TGF-beta/Smad signaling pathway - cell viability counter screen (AID 1346824). Also: nearly all actives have a fitted effect of over 50% in size. The procedure, abridged: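 SBE-bla HEK 293T cells were plated overnight at 37 C, then given compounds in DMSO plus TGF-beta1 (added as 0.25 ng/mL solution) for 5 hr. After the bla read, CellTiter-Glo was added to the same wells and luminescence read after 30 min at room temperature.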

The nature of assay [7]: qHTS assay to identify small molecule agonists of the TGF-beta/Smad signaling pathway - cell viability counter screen (AID 1346829). Also: top concentration of the series differs between compounds; nearly all actives have a fitted effect of over 45% in size. The procedure, abridged: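 Luminescence from CellTiter-Glo, read after a 30 min room-temperature incubation, gives cell viability of SBE-bla HEK 293T cells treated 5 hr with compounds at 37 C.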
Assay [8] in a line: qHTS assay to identify small molecule agonists of the TGF-beta/Smad signaling pathway (AID 1346859; active = well fitted activation curve with a large enough effect in the signal ratio in the repeat runs, not every such curve was filed as active; the % refers to the signal ratio; also: series mostly up to about 77 µM). The method, boiled down: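 Beta-lactamase reporter activity downstream of Smad binding elements was measured in stably transfected HEK 293T cells; compounds were incubated for 5 hr, substrate for 2 hr at room temperature.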
Assay [9] addresses Thyrotropin-releasing hormone receptor (Homo sapiens) (UniProt P34981). As to the kind of experiment: qHTS assay to identify small molecule antagonists of the thyrotropin-releasing hormone receptor (TRHR) signaling pathway (AID 1346877; active = well fitted inhibition curve with a large enough effect in the repeat runs, not every such curve was filed as active; also: series mostly up to about 51 µM). The procedure, abridged:
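Antagonist mode: after a 5 min room-temperature compound exposure, cells were stimulated with 1 nM (final) TRH. Dye-loaded TRHR-HEK293 cells were used, and calcium-dependent fluorescence was followed for 3 min, with 15-point titrations run in triplicate.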

Assay [10] deals with Thyrotropin receptor (Homo sapiens) (UniProt P16473). Kind of assay: qHTS assay to identify small molecule antagonists of the thyroid stimulating hormone receptor (TSHR) signaling pathway (AID 1259385; calls by dose curve; also: nearly all actives have a fitted effect of over 20% in size). The procedure, abridged: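 TSHR-HEK293 cells were plated and held 18 h at 37C/5% CO2, then given compound plus Ro20-1724 and stimulated with TSH at 1.5 ng/mL final. After 30 min at room temperature, cAMP was detected with cAMP-d2/anti-cAMP-cryptate (1 h) by fluorescence.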

Molecules are shown by their SMILES. Values without a mark were called inactive. Inconclusive results are not listed. The source made the active and inactive calls. Unless noted, calls follow the shape of the dose curve; as a rule, active = well fitted curve in the direction sought with a large enough effect in the repeat runs; inconclusive = weak or mixed curves; inactive = no such curve, though single readings can be large; an effect the other way counts as inactive or inconclusive.

Thyrotropin receptor (Homo sapiens), sequence (P16473 whole entry, looked up): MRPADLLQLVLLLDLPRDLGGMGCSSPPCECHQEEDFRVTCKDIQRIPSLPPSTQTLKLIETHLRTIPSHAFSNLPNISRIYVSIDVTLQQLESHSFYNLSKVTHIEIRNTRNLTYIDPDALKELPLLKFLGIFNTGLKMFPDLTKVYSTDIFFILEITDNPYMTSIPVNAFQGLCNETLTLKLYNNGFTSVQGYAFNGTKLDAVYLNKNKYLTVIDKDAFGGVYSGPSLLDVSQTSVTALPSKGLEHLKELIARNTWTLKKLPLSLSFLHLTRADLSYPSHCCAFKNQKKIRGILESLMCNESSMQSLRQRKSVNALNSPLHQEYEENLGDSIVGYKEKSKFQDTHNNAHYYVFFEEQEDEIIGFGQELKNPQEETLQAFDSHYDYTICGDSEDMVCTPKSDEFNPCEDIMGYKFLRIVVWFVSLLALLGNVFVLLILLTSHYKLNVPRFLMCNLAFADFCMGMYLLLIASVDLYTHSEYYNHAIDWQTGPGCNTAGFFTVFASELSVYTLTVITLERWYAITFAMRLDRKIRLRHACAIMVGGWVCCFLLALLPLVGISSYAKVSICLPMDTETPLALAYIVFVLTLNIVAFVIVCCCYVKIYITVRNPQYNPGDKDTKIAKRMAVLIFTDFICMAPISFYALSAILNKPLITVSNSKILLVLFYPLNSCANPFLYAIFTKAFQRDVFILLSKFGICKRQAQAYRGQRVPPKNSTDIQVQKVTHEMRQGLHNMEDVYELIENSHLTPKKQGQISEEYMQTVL
Thyrotropin-releasing hormone receptor (Homo sapiens), sequence (P34981 whole entry, looked up): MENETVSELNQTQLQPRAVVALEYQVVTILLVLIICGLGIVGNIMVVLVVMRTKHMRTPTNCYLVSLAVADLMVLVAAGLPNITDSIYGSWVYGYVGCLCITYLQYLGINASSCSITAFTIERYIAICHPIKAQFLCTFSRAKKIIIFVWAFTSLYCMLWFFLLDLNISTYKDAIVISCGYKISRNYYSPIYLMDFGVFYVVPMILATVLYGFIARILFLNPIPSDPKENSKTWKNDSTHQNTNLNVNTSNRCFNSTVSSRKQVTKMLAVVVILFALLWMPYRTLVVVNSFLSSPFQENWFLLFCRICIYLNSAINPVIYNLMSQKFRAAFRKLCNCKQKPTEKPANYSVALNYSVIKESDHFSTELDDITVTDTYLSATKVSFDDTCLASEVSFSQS
Progesterone receptor (Homo sapiens), sequence (P06401 whole entry, looked up): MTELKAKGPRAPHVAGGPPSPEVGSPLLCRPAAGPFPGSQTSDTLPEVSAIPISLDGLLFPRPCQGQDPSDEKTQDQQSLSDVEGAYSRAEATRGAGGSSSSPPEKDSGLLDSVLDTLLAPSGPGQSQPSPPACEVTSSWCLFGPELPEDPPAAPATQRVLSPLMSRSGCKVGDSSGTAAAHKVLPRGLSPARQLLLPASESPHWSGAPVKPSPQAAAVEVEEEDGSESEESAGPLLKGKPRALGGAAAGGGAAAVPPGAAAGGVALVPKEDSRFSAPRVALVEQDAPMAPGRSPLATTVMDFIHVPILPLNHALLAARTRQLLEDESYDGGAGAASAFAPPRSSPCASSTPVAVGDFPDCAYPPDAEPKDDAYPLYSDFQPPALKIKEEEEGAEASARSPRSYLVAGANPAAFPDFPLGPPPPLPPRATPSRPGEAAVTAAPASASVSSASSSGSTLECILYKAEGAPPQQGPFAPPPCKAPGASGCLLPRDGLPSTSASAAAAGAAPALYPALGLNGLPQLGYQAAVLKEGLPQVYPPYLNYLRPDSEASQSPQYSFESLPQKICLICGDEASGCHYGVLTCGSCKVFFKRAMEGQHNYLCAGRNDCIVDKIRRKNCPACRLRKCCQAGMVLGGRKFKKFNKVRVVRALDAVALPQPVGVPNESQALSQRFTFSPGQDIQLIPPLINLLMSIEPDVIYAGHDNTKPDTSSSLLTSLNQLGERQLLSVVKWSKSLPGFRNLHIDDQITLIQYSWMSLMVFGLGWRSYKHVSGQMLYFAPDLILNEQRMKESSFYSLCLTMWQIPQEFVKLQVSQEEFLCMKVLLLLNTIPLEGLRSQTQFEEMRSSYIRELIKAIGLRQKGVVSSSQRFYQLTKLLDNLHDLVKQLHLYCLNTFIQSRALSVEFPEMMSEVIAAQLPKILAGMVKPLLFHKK

Consider `CCCCCCCC/C=C\CCCCCCCC(=O)OC(CO)CO`, for which the Potency entry in assay [1], in assay [2], in assay [3], in [4] and in assay [5] was “inactive” each time. The compound was classed as inactive in [6], in assay [7], in assay [8] and in assay [9].
Take `COc1ccccc1N=Nc1c(S(=O)(=O)O)cc2cc(S(=O)(=O)O)cc(NC(C)=O)c2c1O`: in [1], the Potency is 22.9 µM (active). The Potency result in assay [2], in assay [3], in assay [4] and in assay [5] was “inactive” in each case. Further, the compound was called inactive in [6], in assay [7] and in assay [8].
Consider `CC[C@H](NC(=O)c1cc(F)ccc1NS(=O)(=O)c1cccc2cccnc12)c1ccccc1`, for which the Potency result in assay [10], in assay [1] and in assay [5] was “inactive” throughout. Moreover, the call in assay [6], in assay [7], in assay [8] and in assay [9] was inactive.
On to `CCC(Cc1ccccc1)(C(=O)c1ccc(N2CCOCC2)cc1)N(C)C` (stereo not given), for which the Potency result in [10] and in assay [2] was “inactive” each time. In assay [3], the Potency was 48.6 µM (active). For the same compound, the result in [7] was inactive.
With `c1cc[c]([Bi]([c]2ccccc2)[c]2ccccc2)cc1`, the Potency result in assay [10] and in [1] was “inactive” in each case. The result in [6], in [7], in [8] and in assay [9] was inactive.
Consider `O=S1OCCO1`, for which the Potency result in assay [1], in assay [2], in assay [3], in [4] and in [5] was “inactive” in each case. Moreover, the compound was classed as inactive in [6], in [7], in assay [8] and in assay [9].
On to `CCN(CC)CCNC(=O)c1ccc(NC(C)=O)cc1`, for which the Potency entry in [1], in assay [2], in assay [3], in [4] and in [5] was “inactive” each time. The call in assay [6], in assay [7] and in assay [8] was inactive.
Turning to `COCC(O)CO` (stereo not given), the Potency result in [1], in assay [2], in assay [3], in assay [4] and in [5] was “inactive” each time. The compound was classed as inactive in assay [6], in [7], in [8] and in assay [9].
On to `C=CC(C)=CCC=C(C)C`, for which the Potency result in assay [1], in assay [2], in assay [3], in [4] and in assay [5] was “inactive” each time. The result in assay [6], in assay [7] and in assay [8] was inactive.
As to `CCCC1C(CC)=CC(CC)=CN1c1ccccc1` (stereo not given), the Potency result in [10] and in [2] was “inactive” each time. Also, the Potency in assay [3] is 27.3 µM (active). The outcome in assay [6] and in assay [7] was inactive.
Consider `Nc1ccc(Cl)cc1[N+](=O)[O-]`, for which the Potency result in [10], in assay [2], in [4] and in assay [5] was “inactive” throughout. Moreover, the compound was called inactive in assay [7], in assay [8] and in assay [9].
`Nc1ccc(S(=O)(=O)O)cc1`: the Potency result in [1], in assay [2], in assay [3], in assay [4] and in assay [5] was “inactive” throughout. For the same compound, the call in [6], in [7] and in assay [8] was inactive.
As to `O=c1[nH]c2ccc(S(=O)CCN3CCC(Cc4ccc(F)cc4)CC3)cc2o1` (stereo not given), the Potency result in [10] and in assay [2] was “inactive” throughout. Moreover, the call in assay [6] and in assay [7] was inactive.
Take `CC(C)C(=O)O`: the Potency result in assay [1], in assay [2], in assay [3], in assay [4] and in [5] was “inactive” throughout. Moreover, the compound was called inactive in assay [6], in [7] and in [8].
`Nc1nccs1`: the Potency entry in assay [1], in assay [2], in assay [3], in assay [4] and in [5] was “inactive” each time. The outcome in assay [6], in assay [7], in assay [8] and in [9] was inactive.
For `COC(=O)c1cc(S(N)(=O)=O)ccc1OC`, the Potency entry in assay [1], in assay [2], in assay [3], in assay [4] and in [5] was “inactive” throughout. The result in assay [6], in assay [7] and in [8] was inactive.
On to `CC(=O)CC(c1ccc([N+](=O)[O-])cc1)c1c(O)c2ccccc2oc1=O` (stereo not given), for which the Potency entry in assay [1], in assay [2], in assay [3], in [4] and in [5] was “inactive” each time. Also, the call in [6], in assay [7] and in assay [8] was inactive.
As to `O=C(O)c1snc(Cl)c1Cl`, the Potency result in [1], in assay [2], in [3], in assay [4] and in assay [5] was “inactive” throughout. Moreover, the call in assay [6], in assay [7], in assay [8] and in assay [9] was inactive.
For `CCC(=O)OC/C=C/c1ccccc1`, the Potency entry in [1], in assay [2], in [3], in [4] and in assay [5] was “inactive” throughout. Besides, the outcome in assay [6], in assay [7] and in assay [8] was inactive.
Consider `NCC1CCCC(CN)C1` (stereo not given), for which the Potency result in [1], in assay [2], in assay [3], in assay [4] and in assay [5] was “inactive” each time. In addition, the compound was called inactive in assay [6], in assay [7], in assay [8] and in assay [9].
As to `O=C1OCCN1/N=C/c1ccc([N+](=O)[O-])o1`, the Potency result in [1], in assay [2], in assay [3], in assay [4] and in assay [5] was “inactive” in each case. Further, the outcome in assay [6], in assay [7], in assay [8] and in assay [9] was inactive.
Take `O=C1NCCN1`: the Potency result in [1], in [2], in assay [3], in assay [4] and in assay [5] was “inactive” each time. The call in assay [6] and in [7] was inactive.
For `CCOC(=O)CC(=O)C(=O)OCC`, the Potency entry in [10] is “inactive”. Besides, in assay [4], the Potency was 15.4 µM (active). In addition, the compound was called inactive in assay [6], in assay [7] and in [8].
With `CC(=O)Oc1ccc2c(c1)CC[C@@H]1[C@@H]2CC[C@]2(C)[C@@H](O)CC[C@@H]12`, the Potency result in [10], in assay [1] and in assay [5] was “inactive” in each case. Moreover, the compound was called inactive in assay [7], in assay [8] and in [9].
Consider `CN1CCCN=C1/C=C/c1cccs1`, for which the Potency entry in assay [1], in assay [2], in [3], in [4] and in assay [5] was “inactive” in each case. Also, the result in [6] and in assay [7] was inactive.
